Compounds with a hit are over-represented: about 3.6% of the library has one in this group of screens.
HCT116 bCat-KO: primary screen for growth suppressors in beta-catenin knockout HCT116 cells (colon tumor, human); HCT116 beta-catenin knockout viability, CellTiter-Glo, 60 h; hits give low values; viability, % at 10 µM; 1.5% of 140,000 active; AID 818, 2007;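 active = viability at or under a set limit, the compound median less 4 SD, cut at about 6% in these data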;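 also: 0% = Hyamine 1622 control at 20 µM and 100% = untreated cell control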
DAT uptake mod: changed hDAT dopamine uptake under cocaine IC80, either direction, primary screen, cocaine antagonist project, cell-based, LLC-PK1 hDAT, [14C]-dopamine uptake, MLSMR; 1.3% of 110,000 active; Sodium-dependent dopamine transporter (Homo sapiens), Q01959; B-score at 10 µM; LLC-PK1 hDAT cells, [14C]-dopamine uptake with cocaine IC80; actives deviate in either direction; AID 449768, 2010;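 active = Z score or B-score, a plate-position-corrected score, falls beyond the plate's 99.7% confidence bounds, in either direction; inactive = both scores lie inside the 99.7% bounds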;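 also: scored against the spread of the other compound wells on the same plate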
Target sequence (Q01959 whole entry, looked up): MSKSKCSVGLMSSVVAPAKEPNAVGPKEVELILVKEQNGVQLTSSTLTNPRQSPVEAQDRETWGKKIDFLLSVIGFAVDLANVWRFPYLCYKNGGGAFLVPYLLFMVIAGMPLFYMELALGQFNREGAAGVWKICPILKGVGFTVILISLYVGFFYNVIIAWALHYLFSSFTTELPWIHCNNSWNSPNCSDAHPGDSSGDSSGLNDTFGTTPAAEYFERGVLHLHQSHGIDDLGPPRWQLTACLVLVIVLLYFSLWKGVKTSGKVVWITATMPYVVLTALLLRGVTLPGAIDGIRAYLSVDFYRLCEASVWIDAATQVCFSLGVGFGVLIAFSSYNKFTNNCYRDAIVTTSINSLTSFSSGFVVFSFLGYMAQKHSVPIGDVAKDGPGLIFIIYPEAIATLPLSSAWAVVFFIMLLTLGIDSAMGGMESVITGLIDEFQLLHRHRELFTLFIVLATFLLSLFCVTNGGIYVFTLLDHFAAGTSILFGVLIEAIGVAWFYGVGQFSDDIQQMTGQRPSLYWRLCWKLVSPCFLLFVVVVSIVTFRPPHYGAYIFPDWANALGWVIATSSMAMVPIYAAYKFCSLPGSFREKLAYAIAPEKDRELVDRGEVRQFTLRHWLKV
PTEN del growth: growth suppression of PTEN-null HCT116, primary screen, cell-based, CellTiter-Glo. HCT116 PTEN-null viability, 60 h; hits give low values. viability, % at 10 µM. 1.2% of 140,000 active. AID 827, 2007;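 active = viability at or below a set limit, 4 SD under the median of all tested compounds, cut at about 3.7% in these data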;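 also: PTEN knockout HCT116 line with beta catenin targeted HCT116 as companion control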
WT yeast gro inh: growth inhibition of WT strain, primary screen, mitochondrial fusion inhibitor project, WT and mutant strains, chemical genetic. mitochondrial fusion phenotypic screen. inhibition, % at 10 µM. 2.1% of 190,000 active. AID 1362, 2008; in the data active = inhibition above about 58%; tested in S. cerevisiae
The depositor's hits bear a star; · = not tested or not shown.

SMILES | HCT116 bCat-KO | DAT uptake mod | PTEN del growth | WT yeast gro inh
O=[n+]1c2c(n([O-])c3cc(Cl)ccc31)CCCC2 | 86 | 0.97* | 87 | 9
C=CC[n+]1ccc(/C=C2\C=Cc3cc(C)ccc3N2CC)c2ccccc21 | · | · | · | 87*
CCOc1cc(C2Nc3ccccc3C(=O)N2c2ccccc2OC)ccc1O (centres undefined) | 88 | 0.33 | 86 | 74*
CCOc1ccc(NC(=O)CNC(=O)c2cccs2)cc1 | · | · | · | 5
COc1ccc(N2C(=S)NC3N2C(=S)NC3(C)c2ccccc2)cc1 (centres undefined) | · | · | · | 5
COc1cccc(Oc2ccc3nnc(C(F)(F)F)n3n2)c1 | · | · | · | 5
CCC1Oc2ccc(C)cc2N(CC(=O)NCCC2=CCCCC2)C1=O (centres undefined) | 82 | -0.12 | 76 | 7
O=C(NCC(c1cccnc1)N1CCN(c2ccc(F)cc2)CC1)c1ccc(F)cc1 (centres undefined) | 91 | 3.2* | 89 | 13
CCn1c(/C=C/Nc2ccccc2)[n+](CC)c2cc(Cl)c(Cl)cc21 | 1.5* | · | 1.3* | 41
Cn1c(C(=O)NC2CCCCC2)cc2c(=O)n(C)c3ccccc3c21 | 3.4* | 0.5 | 19 | 4
O=C(NNC(=O)c1sccc1-n1cccc1)Nc1ccc(F)cc1 | · | · | · | -14
O=C(NCCCO)C(=O)NCc1ccccn1 | · | · | · | -3
Cc1[nH]c2ccccc2c1/C=N/NC(=O)C1CC1(c1ccccc1)c1ccccc1 (centres undefined) | 2.7* | · | 3.4* | 84*
COCc1cc(C)nc(SCC[N+](C)(C)CC(=O)c2ccccc2)c1C#N | · | · | · | -3
Cc1occc1-c1nnc(SCC(=O)NCCc2ccccc2)o1 | · | · | · | -9
N=c1c2c(ncn1Cc1ccco1)Oc1c(ccc3ccccc13)C2c1ccccc1 (centres undefined) | 1.3* | · | 1.6* | 69*
CCc1c(O)nc(SCC(=O)N(CC)CC)[nH]c1=O | · | · | · | 0
c1ccc(N/N=C(\Cc2nc3ccccc3[nH]2)c2ccccc2)cc1 | 58 | · | 57 | 72*
CC1(C)CC(c2nc(-c3ccccc3)cs2)CCS1 (centres undefined) | 91 | · | 95 | 61*
CN(C)S(=O)(=O)c1ccc(N=Cc2c(C(F)(F)F)[nH]n(C)c2=O)cc1 | · | · | · | -19
O=C1c2cccc3cccc(c23)C(=O)N1CCN1CCN(CC(O)COc2ccc3ccccc3c2)CC1 (centres undefined) | 1.5* | · | 1.2* | 99
Cc1cccc(CSc2nnc(-c3ccco3)o2)c1 | · | · | · | 33
Cc1cc(C)c2[nH]c(=O)c(CN(CC3CCCO3)C(=O)c3cnccn3)cc2c1 (centres undefined) | 104 | 2.5* | 108 | -10
NS(=O)(=O)c1ccc(CCNC(=O)NC2(C(F)(F)F)Oc3ccccc3O2)cc1 | 54 | -6.7* | 68 | 5
C=CCc1cccc(/C=N/NC(=O)CNc2ccccc2OC)c1O | · | · | · | -4
SMILES | HCT116 bCat-KO | DAT uptake mod | PTEN del growth | WT yeast gro inh
COCc1nnc(NC(=O)c2ccc(S(=O)(=O)N3CCCc4ccccc43)cc2)o1 | · | · | · | 5
O=C(c1ccc(Cl)cc1[N+](=O)[O-])N(Cc1ccccc1)Cc1ccccc1 | 76 | · | 65 | 61*
COc1cccc(NC(=O)NCCCSC2CCCCC2)c1 | 89 | -0.032 | 98 | 1
CCCCCC(C)NC(=O)c1ccoc1C (centres undefined) | 98 | -0.36 | 97 | 78*
O=C(CNc1cccc([N+](=O)[O-])c1)N/N=C/c1ccc([N+](=O)[O-])o1 | · | · | · | -4
CCCC(=O)Nc1ccc(C(=O)Nc2ccc([N+](=O)[O-])cc2OC)cc1 | · | · | · | 15
N=c1c2c(n(Cc3ccc(Br)cc3)c3c1CCC3)CCCC2 | 7 | · | 7 | 58*
CCOc1cc(N2CCOCC2)c(OCC)cc1NC(=O)c1ccc(OCc2c(C)noc2C)c(OC)c1 | 88 | · | 86 | 5
CCN(CC)c1nc(-c2ccccn2)nc(-c2ccccc2)c1C#N | · | · | · | 80*
O=C(/C=C/c1cn(CC(O)CN2CCCCC2)c2ccccc12)c1cccs1 (centres undefined) | 2.7* | · | 5 | -7
O=[N+]([O-])c1cccc(/C=N/n2c(C3CCCCC3)n[nH]c2=S)c1 | 89 | · | 82 | -17
COc1ccc(Oc2c(Cl)cnn(-c3ccc(C)cc3)c2=O)cc1 | 5.5* | -1.8 | 15 | -5
O=C(CN1/C(=C(/O)c2ccccc2)C(=O)c2ccccc2S1(=O)=O)c1ccccc1 | 65 | -0.4 | 63 | 64*
CCSc1nc(-c2ccccc2)c2cc(Cl)ccc2n1 | 84 | · | 85 | 9
O=C(CN(C(=O)CCC(=O)Nc1nccs1)c1ccc(F)c(Cl)c1)NCc1ccco1 | 88 | -0.11 | 80 | 7
COc1cccc(C(=O)N2CCC(N3CC(C)OC(C)C3)CC2)c1 (centres undefined) | 82 | · | 97 | -3
CCCOP(=O)(OCCC)C(Nc1ccc(C(=O)O)cc1)c1ccccc1 (centres undefined) | · | · | · | -7
Cc1ccc(-c2nc(CSc3nc4ccccc4c(=O)n3CCO)cs2)cc1 | 80 | · | 95 | 60*
CN1CCN(c2ccccc2NC(=O)c2ccc(-c3ccc(Cl)cc3Cl)o2)CC1 | 5.5* | -0.6 | 7 | 71
CC(C)Cn1c(N2CCN(CC(=O)Nc3ccc(Cl)cc3)CC2)nc2ccccc21 | · | · | · | 5
CCCNC(=S)N1CC2(C)CN(C(=O)C(=O)OCC)CC(C)(C1)C2=O | · | · | · | -8
COc1ccc(CCN=C(N)Nc2nc(C)cc(C)n2)cc1 | · | · | · | -1
CCCCC1=CC2=CC(=O)C(C)(OC(=O)CC)C(=O)C2=CN1CCc1ccc(Br)cc1 (centres undefined) | · | -0.92 | · | ·
O=C(c1cc(-c2ccccc2)nc2ccccc12)N1CCCc2ccccc21 | 62 | · | 64 | 63*
CC(C)(C)c1ccc(C(=O)Nc2cccc([N+](=O)[O-])c2)cc1 | 14 | · | 8 | 62*
SMILES | HCT116 bCat-KO | DAT uptake mod | PTEN del growth | WT yeast gro inh
C/C(=N/NC(=O)CNC(=O)c1cccnc1)c1cccc([N+](=O)[O-])c1 | · | · | · | 4
CC(C)NC(=O)C1CCN(C2CCN(C(=O)c3scc4c3CCCC4)CC2)CC1 | · | · | · | 10
O=C(Nc1cc(S(=O)(=O)N2CCOCC2)ccc1Cl)C(=O)c1c(-c2ccccc2)cc2ccccn12 | 104 | 1.3 | 99 | 99*
CC1CCCCC1NC(=O)/C(C#N)=C/c1ccc(OCC(N)=O)cc1 (centres undefined) | 85 | · | 84 | -27
CC(=O)c1ccc(Nc2nc(NCCO)nc(OC(C(F)(F)F)C(F)(F)F)n2)cc1 | 82 | -6.3* | 68 | 6
CC(C)OC(=O)c1cc2c(ccn2C)n1CC(=O)N1CCC(Cc2ccccc2)CC1 | 64 | 2.2* | 54 | 7
